Assay [1] can be described thus: NCI Yeast Anticancer Drug Screen. Data for the rad50 strain (AID 155).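 Note: 0% = growth of vehicle-only cultures of the same strain.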 As to conditions: S. cerevisiae rad50 strain growth inhibition; at 50.0 µM; active compounds read high. The essentials:
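Growth of the mutant yeast was measured after compound exposure and referenced to vehicle-treated cultures.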

A short description of assay [2]: NCI Yeast Anticancer Drug Screen. Data for the mec2-1 strain (AID 157). To be noted: S. cerevisiae mec2-1 strain, at 50.0 µM, active compounds read high. The essentials:
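Growth inhibition is read against vehicle-treated controls after compound exposure of the mec2-1 yeast strain, which is defective in DNA damage repair or cell cycle control.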

Assay [3] in a line: NCI Yeast Anticancer Drug Screen. Data for the sgs1 mgt1 strain (AID 161).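 Note: 0% = growth of cultures given vehicle only.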 As to conditions: S. cerevisiae sgs1 mgt1 strain, at 50.0 µM, active compounds read high. The essentials: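 Compounds are added to genetically altered yeast, and growth is compared with cultures given vehicle alone to give percent inhibition.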
Assay [4] can be described thus: NCI Yeast Anticancer Drug Screen. Data for the cln2 rad14 strain (AID 165).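 Note: 0% = growth equal to vehicle treated cultures.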 To be noted: S. cerevisiae cln2 rad14 strain, at 50.0 µM, active compounds read high. The essentials:
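Growth inhibition, relative to vehicle-treated controls, is the read-out. The test organism is a yeast strain with defined genetic alterations, cln2 rad14.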

The nature of assay [5]: NCI Yeast Anticancer Drug Screen. Data for the bub3 strain (AID 167). To be noted: S. cerevisiae bub3 mutant strain, at 50.0 µM, active compounds read high. The essentials: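 Whole-cell yeast assay. The mutant strain was incubated with compounds, and growth inhibition was determined by comparison with vehicle-treated cells.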
A short description of assay [6]: NCI Yeast Anticancer Drug Screen. Data for the mlh1 rad18 strain (AID 175). As to conditions: S. cerevisiae mlh1 rad18 strain growth inhibition; at 50.0 µM; active compounds read high. The essentials: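 Cells of a genetically altered yeast strain, deficient in DNA damage repair, were treated with compound. Their growth was then compared with that of vehicle-treated cultures to give inhibition.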

The panel holds about 79,000 compounds, 15% with a hit somewhere; the sample as a whole holds those more often. Values without a mark were called inactive. Active and inactive are the calls of the source. Cut-off read from the data, not from the text of the source: active = growth inhibition above about 70%; inactive = the rest.

For `CCCCCCCCCCCCCCCC(=O)Oc1ccc(/C(CC)=C(/CC)c2ccc(OC(=O)CCCCCCCCCCCCCCC)cc2)cc1`, the growth inhibition in assay [1] is 16.1%; in assay [2] it was -8.1%; in assay [3], 8.55%; in assay [4], 1.85%; in assay [5], 8.65%; in assay [6], 4.25%.

In the case of `O=C1NCCc2c1sc1ccccc21`, the growth inhibition was -9.95% in assay [1]; 2.45% in assay [2]; -0.95% in assay [3]; 1.5% in assay [4]; -1.05% in assay [5]; -6.9% in assay [6].

Turning to `NNc1ncnc2ccc(Cl)cc12`, the growth inhibition in assay [1] was 1.05%; in assay [2], -9.15%; in assay [3], 11.4%; in assay [4] it was 1.05%; in assay [5], 5.8%; in assay [6], 6.5%.

As to `Cn1c(=O)c2c(ncn2CCSCC2=NS(=O)(=O)c3cc(S(N)(=O)=O)c(C(F)(F)F)cc3N2)n(C)c1=O`, the growth inhibition is 2.8% in assay [1]; 1.75% in assay [2]; -6.5% in assay [3]; -35.6% in assay [4]; 14.1% in assay [5]; 4.95% in assay [6].

With `CC(=O)n1cc2cc([N+](=O)[O-])ccc2n1`, the growth inhibition in assay [1] is -13.4%; in assay [2], -13.6%; in assay [3] it was -1.15%; in assay [4] it was -91.8%; in assay [5], -1%; in assay [6] it was -17.1%.

Take `Clc1ccc(SCCCCSc2ccc(Cl)cc2)cc1`: the growth inhibition in assay [1] was 8.05%; in assay [2], -6.7%; in assay [3], 7.7%; in assay [4] it was -3.45%; in assay [5] it was 10.8%; in assay [6], 10.8%.

With `COC(=O)C(NC(=O)c1ccccc1)C(c1c(O)cc(O)cc1O)P(=O)(OC)OC` (stereo not given), the growth inhibition is -4.75% in assay [1]; 10.3% in assay [2]; 12.4% in assay [3]; 3.35% in assay [4]; 1% in assay [5]; 18% in assay [6].

As for `O=S(=O)(O)c1ccc(OCCCCCCCCCCOc2ccc(S(=O)(=O)O)cc2)cc1`, the growth inhibition in assay [1] is -14.6%; in assay [2], 9.15%; in assay [3], -9.6%; in assay [4] it was 0.7%; in assay [5], -5.35%; in assay [6], -8.1%.

With `Cc1ccc(-n2cc(-c3ccc(Cl)cc3)c3c(=N)n(N)cnc32)cc1`, the growth inhibition in assay [1] was -12.2%; in assay [2], -14.2%; in assay [3] it was 49.8%; in assay [4] it was 26.2%; in assay [5] it was 16.8%; in assay [6] it was 47%.

In the case of `COC(=O)C1=NC(=S)N=C(C(=O)OC)C1(C)C(=O)c1ccccc1`, the growth inhibition was 4.3% in assay [1]; -6.95% in assay [2]; -12.4% in assay [3]; 0.8% in assay [4]; 3.75% in assay [5]; 18.4% in assay [6].

`CN/N=C(/Cc1occc(=O)c1O)C(=O)Nc1ccc(C)c(C)c1`: the growth inhibition in assay [1] is 15.4%; in assay [2], 7.05%; in assay [3], -16.7%; in assay [4], 3.15%; in assay [5], 7.35%; in assay [6], 18.1%.

Take `CCOC(=O)c1sc(C(=O)OCC)c(O)c1O`: the growth inhibition is 97% (active) in assay [1]; 95.5% (active) in assay [2]; 97.8% (active) in assay [3]; 58.4% in assay [4]; 95.7% (active) in assay [5]; 97% (active) in assay [6].

Regarding `CC1=CCCCC1`, the growth inhibition in assay [1] is 3.85%; in assay [2] it was 2.8%; in assay [3] it was -1.35%; in assay [4], -5.1%; in assay [5] it was 8.65%; in assay [6], -7.25%.

On to `CC1(C)CNC(=O)C2(C=NC(C)(C)CNC(=O)C3(C=N1)CCCO3)CCCO2` (stereo not given), for which the growth inhibition is -10.2% in assay [1]; -5.6% in assay [2]; -36.2% in assay [3]; -8.55% in assay [4]; -17.6% in assay [5]; -11.2% in assay [6].

In the case of `CCCCCCCCCC[N+](C)(C)CC(O)CO` (stereo not given), the growth inhibition is -51.8% in assay [1]; 7.9% in assay [2]; 2.2% in assay [3]; 9.45% in assay [4]; -2.85% in assay [5]; -11.3% in assay [6].

Take `CC(=O)c1cccc(NC(=O)N(C)C2CCCCC2)c1`: the growth inhibition in assay [1] was 5.65%; in assay [2], 13.7%; in assay [3], -3.65%; in assay [4] it was -15.6%; in assay [5], -7.45%; in assay [6] it was -22.1%.

In the case of `CC(=O)/C(=C/n1ccc(=O)[nH]c1=S)C(=O)Nc1ccc([N+](=O)[O-])cc1`, the growth inhibition in assay [1] was -18.3%; in assay [2] it was -18.8%; in assay [3] it was -38.2%; in assay [4] it was -20.4%; in assay [5], -2.85%; in assay [6], -10.9%.

Regarding `O=C1CCc2ccccc21`, the growth inhibition in assay [1] was -26.6%; in assay [2], -10.5%; in assay [3], -15%; in assay [4], 15.1%; in assay [5], 3.25%; in assay [6] it was 7.75%.

Consider `CC(=O)Oc1c(C)cc2c(c1C)C(C)(C)CN2C(=O)C(C)(C)C`, for which the growth inhibition in assay [1] is 16.9%; in assay [2], -20.2%; in assay [3], 17.6%; in assay [4], -7.15%; in assay [5] it was -1.3%; in assay [6] it was 7.9%.

On to `O=C(On1nnc2ccccc2c1=O)c1ccccc1`, for which the growth inhibition in assay [1] is 29.7%; in assay [2], 20.4%; in assay [3] it was 22.8%; in assay [4], -7.25%; in assay [5], -3.25%; in assay [6], 12.8%.

These data come from PubChem BioAssay (NCI).
